Assay results published in article PMC11006913.
Numbering of substitutions follows the chain as printed.

Columns and labels:
Test in all cases: PBM; 200 nM protein, PBS
Conditions in all cases: dsDNA, one strand shown
[1] = molecular target: T1, SIX6 (Homo sapiens, UniProt O95475 114-200, L167I)
T1 sequence: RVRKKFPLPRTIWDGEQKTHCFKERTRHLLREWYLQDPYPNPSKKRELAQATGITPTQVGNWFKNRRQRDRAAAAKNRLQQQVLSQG

[2] = molecular target: T2, SIX6 (Homo sapiens, UniProt O95475 114-200, L143V)
T2 sequence: T1 sequence with L30V, I54L

[3] = molecular target: T3, SIX6 (Homo sapiens, UniProt O95475 114-200, H141N)
T3 sequence: T1 sequence with H28N, I54L

[4] = molecular target: T4, SIX6 (Homo sapiens, UniProt O95475 114-200, T165P)
T4 sequence: T1 sequence with T52P, I54L

[5] = molecular target: T5, SIX6 (Homo sapiens, UniProt O95475 114-200, T139Q)
T5 sequence: T1 sequence with T26Q, I54L

[6] = molecular target: T6, SIX6 (Homo sapiens, UniProt O95475 114-200, L167V)
T6 sequence: T1 sequence with I54V

[7] = molecular target: T7, SIX6 (Homo sapiens, UniProt O95475 114-200)
T7 sequence: T1 sequence with I54L

[8] = molecular target: T8, SIX6 (Homo sapiens, UniProt O95475 114-200, L143M)
T8 sequence: T1 sequence with L30M, I54L

[9] = molecular target: T9, SIX6 (Homo sapiens, UniProt O95475 114-200, T165G)
T9 sequence: T1 sequence with T52G, I54L

[10] = molecular target: T10, SIX6 (Homo sapiens, UniProt O95475 114-200, T165I)
T10 sequence: T1 sequence with T52I, I54L

[11] = molecular target: T11, SIX6 (Homo sapiens, UniProt O95475 114-200, L167M)
T11 sequence: T1 sequence with I54M

[12] = molecular target: T12, SIX6 (Homo sapiens, UniProt O95475 114-200, T165A)
T12 sequence: T1 sequence with T52A, I54L

[13] = molecular target: T13, SIX6 (Homo sapiens, UniProt O95475 114-200, L143I)
T13 sequence: T1 sequence with L30I, I54L

| Sequence | binding signal [1] | binding signal [2] | binding signal [3] | binding signal [4] | binding signal [5] | binding signal [6] | binding signal [7] | binding signal [8] | binding signal [9] | binding signal [10] | binding signal [11] | binding signal [12] | binding signal [13] |
| --- | --- | --- | --- | --- | --- | --- | --- | --- | --- | --- | --- | --- | --- |
| ACGGATCC | 10.2 upbm affinity estimate (log intensity, higher = more binding, comparable within an allelic series) | 9.67 upbm affinity estimate (log intensity, higher = more binding, comparable within an allelic series) | 10.1 upbm affinity estimate (log intensity, higher = more binding, comparable within an allelic series) | 9.26 upbm affinity estimate (log intensity, higher = more binding, comparable within an allelic series) | 10.5 upbm affinity estimate (log intensity, higher = more binding, comparable within an allelic series) | 10 upbm affinity estimate (log intensity, higher = more binding, comparable within an allelic series) | 10.2 upbm affinity estimate (log intensity, higher = more binding, comparable within an allelic series) |  |  |  |  |  |  |
| ATATCAAG | 11.1 upbm affinity estimate (log intensity, higher = more binding, comparable within an allelic series) |  |  |  |  | 10.9 upbm affinity estimate (log intensity, higher = more binding, comparable within an allelic series) |  | 11 upbm affinity estimate (log intensity, higher = more binding, comparable within an allelic series) | 11.1 upbm affinity estimate (log intensity, higher = more binding, comparable within an allelic series) | 10.9 upbm affinity estimate (log intensity, higher = more binding, comparable within an allelic series) |  |  |  |
| CTGACACC | 10.3 upbm affinity estimate (log intensity, higher = more binding, comparable within an allelic series) |  |  |  |  |  |  |  |  |  | 9.83 upbm affinity estimate (log intensity, higher = more binding, comparable within an allelic series) | 11.1 upbm affinity estimate (log intensity, higher = more binding, comparable within an allelic series) |  |
| CGGTGTCA | 10.3 upbm affinity estimate (log intensity, higher = more binding, comparable within an allelic series) |  |  | 9.3 upbm affinity estimate (log intensity, higher = more binding, comparable within an allelic series) |  |  |  |  |  |  | 9.76 upbm affinity estimate (log intensity, higher = more binding, comparable within an allelic series) | 11.1 upbm affinity estimate (log intensity, higher = more binding, comparable within an allelic series) |  |
| AAGGTATC | 11.1 upbm affinity estimate (log intensity, higher = more binding, comparable within an allelic series) |  | 11 upbm affinity estimate (log intensity, higher = more binding, comparable within an allelic series) |  |  |  |  |  |  |  |  |  |  |
| GATCAGCC | 10.2 upbm affinity estimate (log intensity, higher = more binding, comparable within an allelic series) | 9.81 upbm affinity estimate (log intensity, higher = more binding, comparable within an allelic series) |  | 9.41 upbm affinity estimate (log intensity, higher = more binding, comparable within an allelic series) |  |  | 10.3 upbm affinity estimate (log intensity, higher = more binding, comparable within an allelic series) |  |  |  | 10 upbm affinity estimate (log intensity, higher = more binding, comparable within an allelic series) |  | 9.82 upbm affinity estimate (log intensity, higher = more binding, comparable within an allelic series) |
| TATAACCA | 10.1 upbm affinity estimate (log intensity, higher = more binding, comparable within an allelic series) |  | 10.1 upbm affinity estimate (log intensity, higher = more binding, comparable within an allelic series) |  |  |  | 10.1 upbm affinity estimate (log intensity, higher = more binding, comparable within an allelic series) |  | 10.2 upbm affinity estimate (log intensity, higher = more binding, comparable within an allelic series) |  | 10.2 upbm affinity estimate (log intensity, higher = more binding, comparable within an allelic series) |  |  |
| GGGTGTCA | 10.4 upbm affinity estimate (log intensity, higher = more binding, comparable within an allelic series) |  |  | 9.2 upbm affinity estimate (log intensity, higher = more binding, comparable within an allelic series) |  |  |  |  | 11.1 upbm affinity estimate (log intensity, higher = more binding, comparable within an allelic series) |  | 9.79 upbm affinity estimate (log intensity, higher = more binding, comparable within an allelic series) | 11.1 upbm affinity estimate (log intensity, higher = more binding, comparable within an allelic series) |  |
| GTATCTTA | 10.7 upbm affinity estimate (log intensity, higher = more binding, comparable within an allelic series) |  | 10.7 upbm affinity estimate (log intensity, higher = more binding, comparable within an allelic series) | 9.9 upbm affinity estimate (log intensity, higher = more binding, comparable within an allelic series) | 11 upbm affinity estimate (log intensity, higher = more binding, comparable within an allelic series) | 10.6 upbm affinity estimate (log intensity, higher = more binding, comparable within an allelic series) | 10.5 upbm affinity estimate (log intensity, higher = more binding, comparable within an allelic series) | 10.5 upbm affinity estimate (log intensity, higher = more binding, comparable within an allelic series) | 10.8 upbm affinity estimate (log intensity, higher = more binding, comparable within an allelic series) | 10.5 upbm affinity estimate (log intensity, higher = more binding, comparable within an allelic series) | 10.3 upbm affinity estimate (log intensity, higher = more binding, comparable within an allelic series) | 10.6 upbm affinity estimate (log intensity, higher = more binding, comparable within an allelic series) | 10.2 upbm affinity estimate (log intensity, higher = more binding, comparable within an allelic series) |
| ATTATCCG | 10.4 upbm affinity estimate (log intensity, higher = more binding, comparable within an allelic series) |  | 10.3 upbm affinity estimate (log intensity, higher = more binding, comparable within an allelic series) | 9.7 upbm affinity estimate (log intensity, higher = more binding, comparable within an allelic series) | 10.4 upbm affinity estimate (log intensity, higher = more binding, comparable within an allelic series) | 10.2 upbm affinity estimate (log intensity, higher = more binding, comparable within an allelic series) | 10.3 upbm affinity estimate (log intensity, higher = more binding, comparable within an allelic series) | 10.3 upbm affinity estimate (log intensity, higher = more binding, comparable within an allelic series) | 10.2 upbm affinity estimate (log intensity, higher = more binding, comparable within an allelic series) | 10.2 upbm affinity estimate (log intensity, higher = more binding, comparable within an allelic series) | 10.2 upbm affinity estimate (log intensity, higher = more binding, comparable within an allelic series) | 10.2 upbm affinity estimate (log intensity, higher = more binding, comparable within an allelic series) | 9.95 upbm affinity estimate (log intensity, higher = more binding, comparable within an allelic series) |
| ACAATACT | 10.3 upbm affinity estimate (log intensity, higher = more binding, comparable within an allelic series) |  | 10.2 upbm affinity estimate (log intensity, higher = more binding, comparable within an allelic series) |  | 10.5 upbm affinity estimate (log intensity, higher = more binding, comparable within an allelic series) | 10.2 upbm affinity estimate (log intensity, higher = more binding, comparable within an allelic series) | 10.2 upbm affinity estimate (log intensity, higher = more binding, comparable within an allelic series) | 10.4 upbm affinity estimate (log intensity, higher = more binding, comparable within an allelic series) | 10.3 upbm affinity estimate (log intensity, higher = more binding, comparable within an allelic series) | 10.2 upbm affinity estimate (log intensity, higher = more binding, comparable within an allelic series) | 10.2 upbm affinity estimate (log intensity, higher = more binding, comparable within an allelic series) | 10.3 upbm affinity estimate (log intensity, higher = more binding, comparable within an allelic series) | 10.1 upbm affinity estimate (log intensity, higher = more binding, comparable within an allelic series) |
